Test results taken from PubChem BioAssay (EPA / NIEHS).
Several values for one entry are separate records, joined by “and”; a condition that tells them apart may be missing. Equal entries are not always repeated. More than one record can exist for a structure, and the calls need not agree. Activity calls are given as the source filed them. The calls were made as follows: active = hit-call score of the fitted dose curve at least 0.9, where 1 is the maximum; inactive = score below 0.9.

What was measured:
[1] = IUF_NPC2c_oligodendrocyte_migration_120hr: Leibniz Research Institute for Environmental Medicine (IUF) 120-hour Neural Progenitor Cell Migration Assay for Oligodendrocyte Migration (NPC2c) (AID 2284297);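 also: O4-positive oligodendrocyte migration distance divided by radial glia migration distance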
Outline: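 Primary hNPC spheres migrating on extracellular matrix, exposed five days to a 7-point dilution series with solvent control. Oligodendrocyte migration was scored by high-content imaging of O4 immunostaining and expressed relative to radial glia distance.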

[2] = read-out: Interleukin-8 (IL8), CXCL8 (gene 3576); assay: BSK_BE3C_IL8: BioMAP Diversity Plus: BE3C Assay for Interleukin-8 (IL8) Biomarker Activity (AID 2284280); conditions: primary human bronchial epithelial cells
Outline: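 Primary human bronchial epithelial cells (BE3C system) were exposed to test chemical for 24 h, and IL-8 levels were then measured by ELISA. Activity was fitted in the positive (gain-of-signal) direction against a DMSO negative-control baseline.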

[3] = read-out: Epidermal growth factor receptor (EGFR), EGFR (gene 1956); assay: BSK_BE3C_EGFR: BioMAP Diversity Plus: BE3C Assay for Epidermal growth factor receptor (EGFR) Biomarker Activity (AID 2284281); conditions: primary human bronchial epithelial cells
Outline: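 Human primary bronchial epithelial cells were exposed to compound for 24 h, and cell-surface EGFR was then quantified by ELISA. Activity was fitted in the positive direction against the DMSO vehicle baseline.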

[4] = read-out: KRT18 (gene 3875); assay: BSK_BE3C_Keratin818: BioMAP Diversity Plus: BE3C Assay for Keratin 818 Biomarker Activity (AID 2284282); conditions: primary human bronchial epithelial cells
Outline: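 ELISA read-out of Keratin 8/18 in BE3C human bronchial epithelial cultures, 24 h post-dosing; positive-direction fit vs DMSO baseline.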

[5] = read-out: Matrix Metallopeptidase 9 (MMP9), MMP9 (gene 4318); assay: BSK_BE3C_MMP9: BioMAP Diversity Plus: BE3C Assay for Matrix Metallopeptidase 9 (MMP9) Biomarker Activity (AID 2284283); conditions: primary human bronchial epithelial cells
Outline: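 Cells were dosed, incubated 24 h, then assayed for MMP-9 by ELISA; activity was fitted upward against DMSO. The system used human lung primary bronchial epithelial cells, with SRB total-protein staining run alongside for cytotoxicity.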

[6] = read-out: Plasminogen activator inhibitor-1 (PAI1), SERPINE1 (gene 5054); assay: BSK_CASM3C_PAI1: BioMAP Diversity Plus: CASM3C Assay for Plasminogen activator inhibitor-1 (PAI1) Biomarker Activity (AID 2284284); conditions: primary human coronary artery smooth muscle cells;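 also: PAI-1 protein level measured by ELISA 24 h after dosing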
[7] = read-out: Monocyte Chemoattractant Protein-1 (MCP1), CCL2 (gene 6347); assay: BSK_hDFCGF_MCP1: BioMAP Diversity Plus: hDFCGF Assay for Monocyte Chemoattractant Protein-1 (MCP1) Biomarker Activity (AID 2284285); conditions: primary human foreskin fibroblasts
Outline: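 MCP-1 ELISA readout was taken 24 hours after dosing primary human dermal fibroblasts in the hDFCGF system, with DMSO as baseline. Parallel sulforhodamine B staining of total protein tracked overt cytotoxicity.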

[8] = read-out: Intercellular Adhesion Molecule 1 (ICAM1), ICAM1 (gene 3383); assay: BSK_hDFCGF_ICAM1: BioMAP Diversity Plus: hDFCGF Assay for Intercellular Adhesion Molecule 1 (ICAM1) Biomarker Activity (AID 2284287); conditions: primary human foreskin fibroblasts
Description: BSK_hDFCGF is a cell-based, multiplexed-readout assay that uses foreskin fibroblast, a human skin primary cell, with measurements taken at 24 hours after chemical dosing in a 96-well plate.BSK_hDFCGF_ICAM1 is an assay component measured in the BSK_hDFCGF assay. It measures ICAM-1 antibody related to regulation of gene expression using ELISA technology.Data from the assay component BSK_hDFCGF_ICAM1 was analyzed at the endpoint, BSK_hDFCGF_ICAM1, in the positive analysis fitting direction relative to DMSO as the negative control and baseline of activity. Using a type of binding reporter, gain or loss-of-signal activity can be used to understand protein changes. To generalize the intended target to other relatable targets, this assay endpoint is annotated to the 'cell adhesion molecules' intended target family, where the subfamily is 'Immunoglobulin CAM'.
(§1) The levels of cell surface (or secreted, indicated by the prefix "s") biomarker endpoints were measured by ELISA. Overt cytotoxicity to cells in confluent adherent cultures (all systems other than the BT system) was assessed by measuring total protein levels using sulforhodamine B (SRB) staining in parallel cultures at the time of biomarker measurements, indicated as SRB endpoints. For proliferation assays for adherent cell types, individual cell types are cultured at sub-confluence and relative cell numbers quantified by SRB staining at time points optimized for each system (48 h: 3C and CASM3C systems; 72 h: BT and HDF3CGF systems; 96 h: SAg system). SRB was performed by staining cells with 0.1% SRB after fixation with 10% TCA and reading wells at 560 nm.Viability and proliferation of PBMC (T cells) was quantified by Alamar Blue reduction for the SAg and BT systems. For PBMC viability (referred to as PBMC Cytotoxicity within the assay endpoint names), cells were plated (75,000/well in a 96-well plate) and then chemical samples added for 1 h before addition of activators, SEB and TSST-1 (20 ng/mL final concentration each). Cells were incubated for 90 h. Then, Alamar Blue (20 uL/well) (Invitrogen, Cat DAL1100) was added for 6 h, and the plates were read with a fluorescence microplate reader at 546/580 nm (excitation/emission). For PBMC proliferation, cells were plated and activated as above but incubated for only 16 h prior to addition of Alamar Blue. Plates were read after 6 h.

[9] = read-out: TIMP metallopeptidase inhibitor 2 (TIMP2), TIMP2 (gene 7077); assay: BSK_hDFCGF_TIMP2: BioMAP Diversity Plus: hDFCGF Assay for TIMP metallopeptidase inhibitor 2 (TIMP2) Biomarker Activity (AID 2284289); conditions: primary human foreskin fibroblasts
Outline: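 Primary human foreskin fibroblasts in the hDFCGF system, dosed for 24 h; TIMP-2 level measured by ELISA, fitted in the positive direction against DMSO; cytotoxicity checked in parallel by sulforhodamine B total protein staining.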

[10] = read-out: Thrombomodulin, THBD (gene 7056); assay: BSK_LPS_Thrombomodulin: BioMAP Diversity Plus: LPS Assay for Thrombomodulin Biomarker Activity (AID 2284296); conditions: primary human HUVEC with PBMC
Description: BSK_LPS is a cell-based, multiplexed-readout assay that uses umbilical vein endothelium and peripheral blood mononuclear cells, a human vascular primary cell co-culture, with measurements taken at 24 hours after chemical dosing in a 96-well plate.BSK_LPS_Thrombomodulin is an assay component measured in the BSK_LPS assay. It measures Thrombomodulin antibody related to regulation of gene expression using ELISA technology.Data from the assay component BSK_LPS_Thrombodulin was analyzed at the endpoint, BSK_LPS_Thrombomodulin, in the positive analysis fitting direction relative to DMSO as the negative control and baseline of activity. Using a type of binding reporter, gain or loss-of-signal activity can be used to understand protein changes. To generalize the intended target to other relatable targets, this assay endpoint is annotated to the 'gpcr' intended target family, where the subfamily is 'rhodopsin-like receptor'.
as §1

**Q.** Which outcome [1] does the source give for `COCCOCCOCCO` here?
**A.** inactive

**Q.** Which outcome [2] does the source give for `O=C(Nc1ccc2c(O)c(N=Nc3ccc(N=Nc4ccc(S(=O)(=O)O)cc4)cc3)c(S(=O)(=O)O)cc2c1)c1ccccc1` here?
**A.** inactive

**Q.** And the outcome [3]?
**A.** inactive

**Q.** What about the outcome [4] of the same molecule?
**A.** inactive

**Q.** And the outcome [5]?
**A.** inactive

**Q.** What about the outcome [6] of the same molecule?
**A.** inactive

**Q.** And the outcome [7]?
**A.** inactive

**Q.** And the outcome [8]?
**A.** inactive

**Q.** And the outcome [9]?
**A.** inactive

**Q.** And the outcome [10]?
**A.** inactive

**Q.** Which results are given for `CCCCCCC(CO)CCCC` (stereo unspecified)?
**A.** outcome [2]: inactive; outcome [3]: inactive; outcome [4]: inactive; outcome [5]: inactive; outcome [6]: inactive; AC50 [7]: 30.9 µM (active) and 35 µM (active); AC50 [8]: 35.6 µM (active) and 34.7 µM (active); AC50 [9]: 30.6 µM (active) and 37.3 µM (active); outcome [10]: inactive

**Q.** With `Oc1c(Cl)cc(Cl)c(Cl)c1Cc1c(O)c(Cl)cc(Cl)c1Cl` as the molecule, how does the AC50 [1] read?
**A.** 0.124 µM (active)

**Q.** With `CC1(C)CCC[C@]2(C)[C@H]3CCO[C@]3(C)CC[C@@H]12` as the molecule, how does the AC50 [2] read?
**A.** 27 µM (active)

**Q.** What about the outcome [2] of the same molecule?
**A.** inactive

**Q.** And the AC50 [3]?
**A.** 33.1 µM (active)

**Q.** And the outcome [3]?
**A.** inactive

**Q.** And the AC50 [4]?
**A.** 30.8 µM (active)

**Q.** What about the outcome [4] of the same molecule?
**A.** inactive

**Q.** What about the AC50 [5] of the same molecule?
**A.** 31.6 µM (active)

**Q.** And the outcome [5]?
**A.** inactive

**Q.** And the outcome [6]?
**A.** inactive

**Q.** What about the AC50 [7] of the same molecule?
**A.** 30.6 µM (active) and 30.5 µM (active)

**Q.** What about the AC50 [8] of the same molecule?
**A.** 37.5 µM (active) and 37.8 µM (active)

**Q.** What about the AC50 [9] of the same molecule?
**A.** 36.4 µM (active) and 37.9 µM (active)

**Q.** And the outcome [10]?
**A.** inactive

**Q.** Which outcome [2] does the source give for `CC(CN=Cc1ccccc1O)N=Cc1ccccc1O` (stereo unspecified) here?
**A.** inactive

**Q.** What about the outcome [3] of the same molecule?
**A.** inactive

**Q.** And the outcome [4]?
**A.** inactive

**Q.** And the outcome [5]?
**A.** inactive

**Q.** What about the outcome [6] of the same molecule?
**A.** inactive

**Q.** And the outcome [7]?
**A.** inactive

**Q.** And the outcome [8]?
**A.** inactive

**Q.** What about the outcome [9] of the same molecule?
**A.** inactive

**Q.** And the outcome [10]?
**A.** inactive

**Q.** For `COCCc1ccc(OCC(O)CNC(C)C)cc1` (stereo unspecified), which outcome [1] is on record?
**A.** inactive

**Q.** For `CCOC(=O)C(C#N)=C(c1ccccc1)c1ccccc1`, which outcome [2] is on record?
**A.** inactive

**Q.** And the outcome [3]?
**A.** inactive

**Q.** And the outcome [4]?
**A.** inactive

**Q.** What about the outcome [5] of the same molecule?
**A.** inactive

**Q.** What about the outcome [6] of the same molecule?
**A.** inactive

**Q.** What about the outcome [7] of the same molecule?
**A.** inactive

**Q.** What about the outcome [8] of the same molecule?
**A.** inactive

**Q.** What about the outcome [9] of the same molecule?
**A.** inactive

**Q.** And the outcome [10]?
**A.** inactive

**Q.** Which results are given for `O=CN1CCOCC1`?
**A.** outcome [2]: inactive; outcome [3]: inactive; outcome [4]: inactive; outcome [5]: inactive; outcome [6]: inactive; outcome [7]: inactive; outcome [8]: inactive; outcome [9]: inactive; outcome [10]: inactive

**Q.** With `CN(C)CCOC(C)(c1ccccc1)c1ccccn1` (stereo unspecified) as the molecule, how does the outcome [1] read?
**A.** inactive

**Q.** With `C=CC(C)(O)CCC=C(C)C` (stereo unspecified) as the molecule, how does the outcome [2] read?
**A.** inactive

**Q.** What about the outcome [3] of the same molecule?
**A.** inactive

**Q.** And the outcome [4]?
**A.** inactive

**Q.** And the outcome [5]?
**A.** inactive

**Q.** What about the outcome [6] of the same molecule?
**A.** inactive

**Q.** What about the outcome [7] of the same molecule?
**A.** inactive

**Q.** And the outcome [8]?
**A.** inactive

**Q.** What about the outcome [9] of the same molecule?
**A.** inactive

**Q.** What about the outcome [10] of the same molecule?
**A.** inactive
